# In PubChem BioAssay AID687001 (Broad Institute, 2013):
# Potency and affinity values are given separately. Calls of active or inactive are those of the source.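 How the source made its calls: active means signal-lowering compounds whose fitted half-maximal concentration is at or below twice the top tested dose in every run; inconclusive means runs disagree, flat 30 to 70% inhibition, or poor curve fit; inactive means the rest.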
# Target: Protein S100-A4 (Homo sapiens) (UniProt P26447)
# Test: human S100A4 peptide interaction inhibition curves – biochemical, fluorescence polarization, cherry-picked hits, dose response (AID 687001)
# Settings: FP, S100A4/TAMRA-myosin IIA peptide binding; series mostly up to 11 µM
# Chain of Protein S100-A4 (Homo sapiens) (P26447 whole entry, looked up): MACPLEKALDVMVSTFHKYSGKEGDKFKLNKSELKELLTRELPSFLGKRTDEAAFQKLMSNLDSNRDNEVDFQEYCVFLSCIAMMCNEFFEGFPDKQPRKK
row,Compound,outcome
1,S=C(NCCCc1cnc[nH]1)NCCCN(Cc1ccc(Cl)cc1)c1ccc(Br)cn1,inactive
2,CC1(C)Cc2cccc(OCC(=O)N3CCN(c4cccc(C(F)(F)F)c4)CC3)c2O1,inactive
3,Cc1nn(C)cc1S(=O)(=O)Nc1ccc(C(F)(F)F)cc1,inactive
4,COc1ccccc1CNc1nc(C)c(C(C)=O)s1,inactive
5,CCN1C(=O)c2ccccc2S(=O)(=O)c2ccc(C(=O)NCC(OC)OC)cc21,inactive
6,COc1ccc(OC)c(S(=O)(=O)NCC(c2ccco2)N2CCc3ccccc32)c1 (centres undefined),inactive
7,COc1ccc(NC(=O)N(C)C[C@H]2Oc3ccc(N(C)C)cc3C(=O)N([C@@H](C)CO)C[C@@H]2C)cc1,inactive
8,Cc1cc(Cl)nc(-n2nc(C)cc2C)n1,inactive
9,N#C[C@@H]1[C@H](c2ccccc2-c2cccc(F)c2)[C@@H](CO)N1C(=O)C1CC1,inactive
10,CC(C)(C)c1cc[n+](-c2[nH]c(=O)sc2/C=N/N=C(\[O-])c2ccccc2)cc1,inactive
11,CC(=O)N(C)C[C@@H]1Oc2cc(C#CCC(C)C)ccc2S(=O)(=O)N([C@H](C)CO)C[C@@H]1C,inactive
12,O=C(CCc1ccccc1)Nc1sc2c(c1C(=O)O)CCCC2,inactive
13,COC(=O)CCCC1=CC2=C(c3ccccc3)C(=O)C(C)(OC(=O)C3CCCC3)C(=O)C2=CN1Cc1ccc2c(c1)OCO2 (centres undefined),inactive
14,COC(=O)c1ccc(NC(=O)C2CCCN2C(=O)Nc2cccc(C(C)=O)c2)cc1 (centres undefined),inactive
15,CNC[C@@H]1OCCCC[C@@H](C)Oc2ccc(NS(=O)(=O)c3cccs3)cc2C(=O)N([C@H](C)CO)C[C@H]1C,inactive
16,C[C@@H]1CCCCO[C@H](CN(C)S(=O)(=O)c2cccs2)[C@@H](C)CN([C@@H](C)CO)C(=O)c2cc(NS(=O)(=O)c3cccs3)ccc2O1,inactive
17,Cc1cc(C)c(NC(=O)CS(=O)CC(=O)NCCN2CCCCCC2)c(C)c1 (centres undefined),inactive
18,CCOc1ccc(NC(=O)CN(C)C(=O)c2cccc3ccccc23)cc1OCC,inactive
19,COCC(=O)Nc1ccc2c(c1)[C@@H]1C[C@@H](CC(=O)N3CCOCC3)O[C@@H](CO)[C@@H]1O2,inactive
20,CC(=O)N1[C@H](C(=O)NCCCN(C)C)[C@@H](CO)[C@@H]2Cn3c(ccc(-c4cccc(F)c4)c3=O)[C@@H]21,inactive

row,Compound,outcome
1,O=C(C[C@@H]1CC[C@@H](NC(=O)NC2CCCC2)[C@H](CO)O1)NCc1ccc(F)cc1,inactive
2,C[C@@H]1CN([C@@H](C)CO)C(=O)c2cc(NC(=O)NC3CCCCC3)ccc2O[C@@H](C)CCCCO[C@@H]1CN(C)S(=O)(=O)c1cn(C)cn1,inactive
3,CCOc1ccc(N(CC)C(=O)CCS(=O)(=O)c2cccc3nonc23)cc1,inactive
4,Cc1ccc(CNC(=O)c2[nH]c(C(F)(F)F)nc2-c2ccccc2)cc1,inactive
5,Clc1ccc(-c2nc(CSc3ccccn3)cs2)cc1,inactive
6,Cc1ccc(F)cc1NC(=O)CN1C(=O)NC(C)(c2ccc3c(c2)OCCO3)C1=O (centres undefined),inactive
7,O=C(CSc1nc2cc(Cl)ccc2s1)c1ccco1,inactive
8,CN1c2ccc(C3=CCCCC3)cc2[C@@H]2[C@@H](CCN2C(=O)C2CC2)[C@H]1CO,inactive
9,CCCNC(=O)N[C@H]1C=C[C@@H](CC(=O)N2CCN(C)CC2)O[C@@H]1CO,inactive
10,CC1=CC(C)(C)NC(=S)N1C(C)c1ccccc1 (centres undefined),inactive
11,O=C(CN1C(=O)CCS(=O)(=O)c2ccccc21)Nc1ccc(F)cc1,inactive
12,CC(C)C#Cc1ccc2c(c1)O[C@@H](CN(C)C(=O)NC(C)C)[C@H](C)CN([C@H](C)CO)S2(=O)=O,inactive
13,O=C(/C=C(\Nc1ccc(Cl)c(C(F)(F)F)c1)c1ccccc1)c1ccccc1,inactive
14,O=C1NC(Cc2ccc(Cl)cc2)COCc2cnnn2CCC1c1ccccc1 (centres undefined),inactive
15,COc1ccc(CNC(=O)CN2C(=O)c3ccccc3C2=O)cc1,inactive
16,C[C@@H]1CN([C@H](C)CO)C(=O)c2cc(-c3ccc(F)cc3)cnc2O[C@H]1CN(C)Cc1cncnc1,inactive
17,C[C@@H]1CN([C@H](C)CO)C(=O)c2c(c3ccccc3n2C)-c2ccccc2CO[C@H]1CN(C)S(=O)(=O)c1ccccc1,inactive
18,C[C@@H]1CN([C@@H](C)CO)C(=O)c2cccc(NC(=O)C3CC3)c2O[C@@H]1CN(C)S(C)(=O)=O,inactive
19,CCN(CC(=O)NCc1ccc(F)cc1)C(=O)/C=C/c1ccc(OC)c(S(=O)(=O)NC(C)C)c1,inactive
